Out of some 330,000 compounds screened, about 4,900 (1.5%) were called active. The sample as a whole holds a higher share of actives than the screen did. A number with no mark means an inactive call.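 Rule for the calls: active = inhibition above the mean inhibition across the screen plus 3 SD (cut at about 25% in these data); inactive = the rest.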
target: Platelet-activating factor acetylhydrolase (Homo sapiens) (UniProt Q13093); experiment: pPAFAH enzyme inhibitors, primary screen, biochemical, fluorescence polarization, human (AID 463082); details: recombinant pPAFAH, FP-rhodamine probe fluorescence polarization; at 3.39 µM; active compounds read high;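 note: inhibitors block binding of the rhodamine activity-based probe so polarization drops; 0% = enzyme with DMSO and 100% = wells lacking pPAFAH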
Sequence (Q13093 whole entry, looked up): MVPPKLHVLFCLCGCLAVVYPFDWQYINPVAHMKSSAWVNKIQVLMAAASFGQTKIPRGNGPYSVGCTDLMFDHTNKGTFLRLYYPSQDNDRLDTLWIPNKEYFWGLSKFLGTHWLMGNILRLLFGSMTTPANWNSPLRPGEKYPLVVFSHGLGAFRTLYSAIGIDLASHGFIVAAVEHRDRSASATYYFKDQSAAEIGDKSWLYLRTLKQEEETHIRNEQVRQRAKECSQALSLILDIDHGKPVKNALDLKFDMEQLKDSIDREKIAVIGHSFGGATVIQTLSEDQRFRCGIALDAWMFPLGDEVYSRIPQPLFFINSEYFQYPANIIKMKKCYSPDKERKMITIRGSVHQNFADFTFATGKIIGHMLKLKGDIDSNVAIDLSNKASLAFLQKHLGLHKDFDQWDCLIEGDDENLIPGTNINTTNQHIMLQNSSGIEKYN

Row | Structure (SMILES) | inhibition
1 | Cc1ccc(-n2c(Cc3cccs3)nnc2SCC(=O)OC(C)C)cc1 | 34% (active)
2 | CC1CCCCC1NC(=O)COC(=O)Cc1ccc(Br)cc1 (stereo unspecified) | 23.6%
3 | COc1ccc(OC)c(-n2c(-c3ccn[nH]3)n[nH]c2=S)c1 | -4.65%
4 | COc1ccccc1NC(=O)CCN1CCN(c2ccc(Cl)cc2)CC1 | 6.99%
5 | Oc1c(Cl)cc(Cl)c(Cl)c1Cc1c(O)c(Cl)cc(Cl)c1Cl | 68.2% (active)
6 | CCOC(=O)c1ccc(NC(=O)C2CC(=O)N(c3ccc4c(c3)OCCO4)C2)cc1 (stereo unspecified) | 29.3% (active)
7 | O=C(NN=Cc1ccc(N2CCOCC2)cc1)c1cc2ccccc2cc1O | 23.5%
8 | COc1cccc2c(C)c(C(=O)O)[nH]c12 | 40% (active)
9 | Cc1ccc(CNC(=O)CSc2nnc3c(n2)[nH]c2ccc(F)cc23)cc1 | 3.4%
10 | COc1ccc(/C=C2\SC(=S)N(CCC(=O)Nc3cccc(C(=O)O)c3)C2=O)cc1OC | -14.2%
11 | COc1ccc(NC(=O)c2cc(-c3ccc(C)o3)nc3ccccc23)cc1 | 11.4%
12 | CN(CC(=O)NC1CCCCC1)S(=O)(=O)c1cccc2cccnc12 | 14.6%
13 | COc1ccc(NC(=O)CNC(=O)Cc2ccccc2)cc1OC | 1.61%
14 | COc1ccccc1CNC(=O)COn1nnc2ccc(S(=O)(=O)N3CCOCC3)cc21 | 2.22%
15 | CCCc1cc(=O)[nH]c(SCC(=O)c2cc(C)n(CCC)c2C)n1 | 25.1% (active)
16 | Cc1cc(C)c2c(Cn3ccnc3)cc(=O)oc2c1 | -1.95%
17 | CC(C)(C)NC(=O)NC(=O)COC(=O)C1(C)CC1(Cl)Cl (stereo unspecified) | 4.74%
18 | COc1ccc2sc(-c3ccc(N(C)C)cc3)c(C#CCO)c2c1 | 17.2%
19 | CC1CC1C(=O)OCC(=O)Nc1cccc(F)c1 (stereo unspecified) | 13.3%
20 | Cc1ccc(S(=O)(=O)Oc2ccc(/C=N/NC(=O)c3c(Cl)cnn3C)cc2)cc1 | 4.46%
21 | O=C(NCc1cccnc1)c1cn(-c2ccccc2)nc1-c1cccs1 | -4.38%
22 | CC(C)Oc1ccccc1C(=O)NC(CO)C(=O)O (stereo unspecified) | 2.51%
23 | COc1cc(OC)c(/C=N/NC(=O)c2ccc([N+](=O)[O-])cc2)cc1Br | 2.36%
24 | Cn1nc(C(C)(C)C)c([N+](=O)[O-])c1C(N)=O | -0.25%
25 | CCN(C(=O)c1cc([N+](=O)[O-])ccc1NCc1cccnc1)c1ccccc1 | -0.13%
26 | CC(C)n1c(=S)[nH]c2cc(C(F)(F)F)ccc21 | 3.35%
